Results filed as inconclusive are left out. Activity calls are given as the source filed them. How the source made its calls: active means hit-call score of the fitted dose curve at least 0.9, where 1 is the maximum; inconclusive means response in the unintended direction; inactive means score below 0.9.
Target: Estrogen receptor (Homo sapiens) (UniProt P03372)
Assay: OT_ER_ERaERa_1440: Odyssey Thera (OT) 24-hour HEK293T Protein-Complementation Assay for Estrogen Receptor-alpha/-alpha Homodimer (AID 2283349);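 further: hits raise fluorescence above DMSO for agonists and antagonists alike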
Method in brief: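 HEK293T, stable ERα LBD (aa 310-547) homodimer PCA; 24 h compound exposure; mean fluorescence intensity (nuclear for agonists, nuclear plus cytoplasmic for antagonists) vs vehicle; positive fitting direction, DMSO baseline.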

Sequence of Estrogen receptor (Homo sapiens) (P03372 whole entry, looked up, the tested form may be a part): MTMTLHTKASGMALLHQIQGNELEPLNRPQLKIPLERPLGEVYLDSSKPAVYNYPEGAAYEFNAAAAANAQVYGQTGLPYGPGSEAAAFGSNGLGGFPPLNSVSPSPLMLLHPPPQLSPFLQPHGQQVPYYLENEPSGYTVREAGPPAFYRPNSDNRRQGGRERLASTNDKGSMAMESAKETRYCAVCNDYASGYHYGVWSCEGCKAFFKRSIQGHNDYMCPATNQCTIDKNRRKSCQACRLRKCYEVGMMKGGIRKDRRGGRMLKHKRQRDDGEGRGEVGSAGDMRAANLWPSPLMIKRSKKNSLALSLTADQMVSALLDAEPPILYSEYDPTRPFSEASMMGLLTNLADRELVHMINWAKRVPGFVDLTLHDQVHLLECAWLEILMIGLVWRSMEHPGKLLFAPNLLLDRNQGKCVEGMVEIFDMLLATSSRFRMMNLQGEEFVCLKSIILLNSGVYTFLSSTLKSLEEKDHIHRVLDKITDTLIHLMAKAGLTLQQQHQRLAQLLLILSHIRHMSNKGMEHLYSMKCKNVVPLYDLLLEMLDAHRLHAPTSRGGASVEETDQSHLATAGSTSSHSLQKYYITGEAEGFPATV

Question: How did the outcome turn out when `CC(C)C(=O)OCC(C)(C)C(OC(=O)C(C)C)C(C)C` (configuration not stated) was run?
Answer: inactive

Question: How did the outcome turn out when `CC#Cc1cc(C)nc(Nc2ccccc2)n1` was run?
Answer: inactive

Question: For `C1CC2OC2CC1C1CO1` (configuration not stated), which outcome is on record?
Answer: inactive

Question: `ClC1=C(Cl)[C@]2(Cl)[C@@H]3[C@@H]4C[C@@H]([C@H]5O[C@@H]45)[C@@H]3[C@@]1(Cl)C2(Cl)Cl` was tested. Which outcome did it give?
Answer: inactive

Question: For `ClC1=C(Cl)[C@]2(Cl)[C@@H]3[C@@H](Cl)[C@H]4O[C@H]4[C@@H]3C1(Cl)C2(Cl)Cl`, which outcome is on record?
Answer: inactive

Question: Which outcome does the source give for `Cc1ccccc1[N+](=O)[O-]` here?
Answer: inactive

Question: Which outcome does the source give for `ClC1=C(Cl)[C@]2(Cl)[C@@H]3[C@H]4C[C@H]([C@@H]5O[C@H]45)[C@@H]3[C@@]1(Cl)C2(Cl)Cl` here?
Answer: inactive

Question: `CN(C)CCO` was tested. Which outcome did it give?
Answer: inactive

Question: How did the outcome turn out when `CCCN(CCC)N=O` was run?
Answer: inactive

Question: With `CCOP(=S)(OCC)SCSC(C)(C)C` as the compound, how does the outcome read?
Answer: inactive

Question: With `CCC(C)c1cc([N+](=O)[O-])cc([N+](=O)[O-])c1O` (configuration not stated) as the compound, how does the outcome read?
Answer: inactive

Question: `OCC(O)CO` was tested. Which outcome did it give?
Answer: inactive

Question: `O=C(N[C@H]1CN2CCC1CC2)c1cc2ccoc2cn1` was tested. Which outcome did it give?
Answer: inactive

Question: With `C=CC(=O)NCNC(=O)C=C` as the compound, how does the outcome read?
Answer: inactive

Question: Which outcome does the source give for `CN(C)c1nc(=O)n(C2CCCCC2)c(=O)n1C` here?
Answer: inactive

Question: With `c1ccc(-c2ccccc2)cc1` as the compound, how does the outcome read?
Answer: inactive

Question: `CCCCCCOC(=O)c1ccccc1C(=O)OCCCCCC` was tested. Which outcome did it give?
Answer: inactive

Question: `Sc1ccccc1` was tested. Which outcome did it give?
Answer: inactive

Question: With `COS(=O)(=O)OC` as the compound, how does the outcome read?
Answer: inactive

Question: How did the outcome turn out when `Nn1cnnc1` was run?
Answer: inactive

Question: How did the outcome turn out when `C=CC(N)=O` was run?
Answer: inactive

Question: `CCSC(=O)N(CC)C1CCCCC1` was tested. Which outcome did it give?
Answer: inactive

Question: How did the outcome turn out when `Cc1ccc(O)c(C)c1` was run?
Answer: inactive

Question: Which outcome does the source give for `CC1=C2C[C@H]3[C@@H](CC=C4C[C@@H](O)CC[C@@]43C)[C@@H]2CC[C@]12O[C@@H]1C[C@H](C)CN[C@H]1[C@H]2C` here?
Answer: inactive

Question: With `O=S(=O)(O)C(F)(F)C(F)(F)C(F)(F)C(F)(F)F` as the compound, how does the outcome read?
Answer: inactive

Question: With `Clc1ccc(Cl)cc1` as the compound, how does the outcome read?
Answer: inactive

Question: How did the outcome turn out when `O=C(NC(=O)c1c(F)cccc1F)Nc1cc(Cl)c(OC(F)(F)C(F)F)c(Cl)c1` was run?
Answer: inactive

Question: How did the outcome turn out when `Cc1cccc(C)c1N` was run?
Answer: inactive

Question: For `Cc1cccc([N+](=O)[O-])c1`, which outcome is on record?
Answer: inactive

Question: For `Cc1ccccc1O`, which outcome is on record?
Answer: inactive

Target: Estrogen receptor (Homo sapiens) (UniProt P03372)
Assay: OT_ER_ERaERa_0480: Odyssey Thera (OT) 8-hour HEK293T Protein-Complementation Assay for Estrogen Receptor-alpha/-alpha Homodimer (AID 2283351);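 further: rise in fluorescence from reassembled reporter fragments on ERα LBD homodimer in nucleus or whole cell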
Method in brief: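 HEK293T cells stably expressing a PCA pair of ER alpha LBD (residues 310-547) were dosed for 8 hours. The gain in fluorescence intensity, nuclear for agonists and whole-cell for antagonists, was measured by laser scanning cytometry against DMSO vehicle.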

Question: `CC#Cc1cc(C)nc(Nc2ccccc2)n1` was tested. Which outcome did it give?
Answer: inactive

Question: `C1CC2OC2CC1C1CO1` (configuration not stated) was tested. Which outcome did it give?
Answer: inactive

Question: Which outcome does the source give for `ClC1=C(Cl)[C@]2(Cl)[C@@H]3[C@@H]4C[C@@H]([C@H]5O[C@@H]45)[C@@H]3[C@@]1(Cl)C2(Cl)Cl` here?
Answer: inactive

Question: How did the outcome turn out when `ClC1=C(Cl)[C@]2(Cl)[C@@H]3[C@@H](Cl)[C@H]4O[C@H]4[C@@H]3C1(Cl)C2(Cl)Cl` was run?
Answer: inactive

Question: With `Cc1ccccc1[N+](=O)[O-]` as the compound, how does the outcome read?
Answer: inactive

Question: How did the outcome turn out when `ClC1=C(Cl)[C@]2(Cl)[C@@H]3[C@H]4C[C@H]([C@@H]5O[C@H]45)[C@@H]3[C@@]1(Cl)C2(Cl)Cl` was run?
Answer: inactive

Question: With `CN(C)CCO` as the compound, how does the outcome read?
Answer: inactive

Question: `CCCN(CCC)N=O` was tested. Which outcome did it give?
Answer: inactive

Question: For `CCOP(=S)(OCC)SCSC(C)(C)C`, which outcome is on record?
Answer: inactive

Question: For `CCC(C)c1cc([N+](=O)[O-])cc([N+](=O)[O-])c1O` (configuration not stated), which outcome is on record?
Answer: inactive

Question: For `OCC(O)CO`, which outcome is on record?
Answer: inactive

Question: For `O=C(N[C@H]1CN2CCC1CC2)c1cc2ccoc2cn1`, which outcome is on record?
Answer: inactive

Question: `C=CC(=O)NCNC(=O)C=C` was tested. Which outcome did it give?
Answer: inactive

Question: With `CN(C)c1nc(=O)n(C2CCCCC2)c(=O)n1C` as the compound, how does the outcome read?
Answer: inactive

Question: How did the outcome turn out when `c1ccc(-c2ccccc2)cc1` was run?
Answer: inactive

Question: `CCCCCCOC(=O)c1ccccc1C(=O)OCCCCCC` was tested. Which outcome did it give?
Answer: inactive

Question: For `Sc1ccccc1`, which outcome is on record?
Answer: inactive

Question: Which outcome does the source give for `COS(=O)(=O)OC` here?
Answer: inactive

Question: Which outcome does the source give for `Nn1cnnc1` here?
Answer: inactive

Question: How did the outcome turn out when `C=CC(N)=O` was run?
Answer: inactive

Question: `CCSC(=O)N(CC)C1CCCCC1` was tested. Which outcome did it give?
Answer: inactive

Question: With `Cc1ccc(O)c(C)c1` as the compound, how does the outcome read?
Answer: inactive

Question: For `CC1=C2C[C@H]3[C@@H](CC=C4C[C@@H](O)CC[C@@]43C)[C@@H]2CC[C@]12O[C@@H]1C[C@H](C)CN[C@H]1[C@H]2C`, which outcome is on record?
Answer: inactive

Question: Which outcome does the source give for `Clc1ccc(Cl)cc1` here?
Answer: inactive

Question: Which outcome does the source give for `O=C(NC(=O)c1c(F)cccc1F)Nc1cc(Cl)c(OC(F)(F)C(F)F)c(Cl)c1` here?
Answer: inactive

Question: With `Cc1cccc(C)c1N` as the compound, how does the outcome read?
Answer: inactive

Question: With `Cc1cccc([N+](=O)[O-])c1` as the compound, how does the outcome read?
Answer: inactive

Question: How did the outcome turn out when `Cc1ccccc1O` was run?
Answer: inactive

Target: Estrogen receptor (Homo sapiens) + Estrogen receptor beta (Homo sapiens) (UniProt P03372+Q92731)
Sequence (P03372 whole entry, looked up): as the sequence (P03372 whole entry, looked up, the tested form may be a part) above
Sequence (Q92731 whole entry, looked up): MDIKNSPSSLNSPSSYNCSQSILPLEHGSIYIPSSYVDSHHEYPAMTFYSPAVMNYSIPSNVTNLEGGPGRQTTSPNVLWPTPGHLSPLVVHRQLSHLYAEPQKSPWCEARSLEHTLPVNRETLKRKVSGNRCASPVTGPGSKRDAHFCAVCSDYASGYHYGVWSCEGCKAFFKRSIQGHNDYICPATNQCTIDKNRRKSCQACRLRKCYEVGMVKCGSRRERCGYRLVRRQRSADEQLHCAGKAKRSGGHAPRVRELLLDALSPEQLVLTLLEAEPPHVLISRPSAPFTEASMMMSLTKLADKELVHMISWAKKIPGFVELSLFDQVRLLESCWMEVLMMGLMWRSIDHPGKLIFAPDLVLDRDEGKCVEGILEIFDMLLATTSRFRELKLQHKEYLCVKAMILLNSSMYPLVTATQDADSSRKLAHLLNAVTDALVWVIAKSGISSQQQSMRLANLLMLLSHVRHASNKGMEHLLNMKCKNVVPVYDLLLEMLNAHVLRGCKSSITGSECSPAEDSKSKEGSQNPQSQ
Assay: OT_ER_ERaERb_0480: Odyssey Thera (OT) 8-hour HEK293T Protein-Complementation Assay for Estrogen Receptor-alpha/-beta Heterodimer (AID 2283352)
Method in brief: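 Human HEK293T cells were treated for 8 hours and receptor heterodimerisation was detected through reconstitution of a fluorescent reporter split between ER-alpha and ER-beta ligand-binding domains. Activity was analysed as gain of signal against DMSO.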

Question: Which outcome does the source give for `CC(C)C(=O)OCC(C)(C)C(OC(=O)C(C)C)C(C)C` (configuration not stated) here?
Answer: inactive

Question: For `CC#Cc1cc(C)nc(Nc2ccccc2)n1`, which outcome is on record?
Answer: inactive

Question: `C1CC2OC2CC1C1CO1` (configuration not stated) was tested. Which outcome did it give?
Answer: inactive

Question: With `ClC1=C(Cl)[C@]2(Cl)[C@@H]3[C@@H](Cl)[C@H]4O[C@H]4[C@@H]3C1(Cl)C2(Cl)Cl` as the compound, how does the outcome read?
Answer: inactive

Question: How did the outcome turn out when `CN(C)CCO` was run?
Answer: inactive

Question: `CCCN(CCC)N=O` was tested. Which outcome did it give?
Answer: inactive

Question: How did the outcome turn out when `CCC(C)c1cc([N+](=O)[O-])cc([N+](=O)[O-])c1O` (configuration not stated) was run?
Answer: inactive

Question: For `OCC(O)CO`, which outcome is on record?
Answer: inactive

Question: `O=C(N[C@H]1CN2CCC1CC2)c1cc2ccoc2cn1` was tested. Which outcome did it give?
Answer: inactive

Question: Which outcome does the source give for `C=CC(=O)NCNC(=O)C=C` here?
Answer: inactive

Question: With `c1ccc(-c2ccccc2)cc1` as the compound, how does the outcome read?
Answer: inactive

Question: `Nn1cnnc1` was tested. Which outcome did it give?
Answer: inactive

Question: `Cc1ccc(O)c(C)c1` was tested. Which outcome did it give?
Answer: inactive

Question: How did the outcome turn out when `Clc1ccc(Cl)cc1` was run?
Answer: inactive

Question: For `O=C(NC(=O)c1c(F)cccc1F)Nc1cc(Cl)c(OC(F)(F)C(F)F)c(Cl)c1`, which outcome is on record?
Answer: inactive

Question: How did the outcome turn out when `Cc1cccc(C)c1N` was run?
Answer: inactive

Question: How did the outcome turn out when `Cc1ccccc1O` was run?
Answer: inactive

Target: Androgen Receptor/SRC-1 Co-activator, AR (gene 367) (UniProt P10275)
Sequence (P10275 whole entry, looked up): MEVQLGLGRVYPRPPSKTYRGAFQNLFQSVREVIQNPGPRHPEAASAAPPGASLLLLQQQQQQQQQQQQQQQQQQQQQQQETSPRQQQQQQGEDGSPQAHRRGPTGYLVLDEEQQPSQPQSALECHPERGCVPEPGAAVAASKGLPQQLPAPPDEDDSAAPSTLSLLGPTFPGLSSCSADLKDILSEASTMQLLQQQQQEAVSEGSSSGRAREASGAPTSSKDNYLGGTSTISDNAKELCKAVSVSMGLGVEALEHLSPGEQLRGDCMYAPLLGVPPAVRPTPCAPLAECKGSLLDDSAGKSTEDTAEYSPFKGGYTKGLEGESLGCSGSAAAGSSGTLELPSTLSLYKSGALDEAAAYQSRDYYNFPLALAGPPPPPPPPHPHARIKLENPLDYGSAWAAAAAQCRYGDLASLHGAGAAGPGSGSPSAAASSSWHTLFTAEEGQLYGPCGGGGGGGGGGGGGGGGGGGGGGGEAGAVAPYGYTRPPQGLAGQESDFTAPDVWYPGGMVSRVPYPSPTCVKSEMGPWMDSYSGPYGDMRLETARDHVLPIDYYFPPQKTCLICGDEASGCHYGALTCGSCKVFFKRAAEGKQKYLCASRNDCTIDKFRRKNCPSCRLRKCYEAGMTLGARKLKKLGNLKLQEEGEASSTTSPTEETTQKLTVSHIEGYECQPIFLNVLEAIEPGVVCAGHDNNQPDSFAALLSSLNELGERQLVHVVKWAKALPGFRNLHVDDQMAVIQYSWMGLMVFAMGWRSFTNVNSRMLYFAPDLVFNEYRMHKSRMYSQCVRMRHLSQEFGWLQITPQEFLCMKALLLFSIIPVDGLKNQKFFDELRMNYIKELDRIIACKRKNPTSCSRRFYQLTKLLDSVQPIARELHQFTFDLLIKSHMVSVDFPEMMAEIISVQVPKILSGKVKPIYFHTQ
Assay: OT_AR_ARSRC1_0960: Odyssey Thera (OT) 16-hour HEK293T Protein-Complementation Assay for Androgen Receptor/SRC-1 Co-activator (AID 2283353);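 further: actives raise the signal above DMSO so potency reflects increased AR and SRC-1 complex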
Method in brief: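 Endpoint is gain-of-signal N/C fluorescence ratio in the 488 nm channel versus DMSO, from at least 400 cells per image, measured 16 h post-dosing. Cells: HEK293T stably carrying split-Venus AR/SRC-1 complementation constructs.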

Question: With `CCNc1nc(NC(C)C)nc(SC)n1` as the compound, how does the outcome read?
Answer: inactive

Question: For `O=C(N[C@H]1CN2CCC1CC2)c1cc2ccoc2cn1`, which outcome is on record?
Answer: inactive

Question: For `C=CC(=O)NCNC(=O)C=C`, which outcome is on record?
Answer: inactive

Question: `Cc1ccccc1CO[C@@H]1C[C@@]2(C(C)C)CC[C@]1(C)O2` was tested. Which AC50 did it give?
Answer: 79.7 µM (active)

Question: Which outcome does the source give for `c1ccc(-c2ccccc2)cc1` here?
Answer: inactive

Question: Which outcome does the source give for `CC1=C2C[C@H]3[C@@H](CC=C4C[C@@H](O)CC[C@@]43C)[C@@H]2CC[C@]12O[C@@H]1C[C@H](C)CN[C@H]1[C@H]2C` here?
Answer: inactive

Question: For `O=C(NC(=O)c1c(F)cccc1F)Nc1cc(Cl)c(OC(F)(F)C(F)F)c(Cl)c1`, which outcome is on record?
Answer: inactive

Reference: PubChem BioAssay (EPA / NIEHS)
